{"source": "PubChem BioAssay AID2561", "about": "(National Center for Advancing Translational Sciences (NCATS), 2010)", "note": "Records with an inconclusive call do not appear. Calls of active or inactive are those of the source. The call rests on the fitted dose curve; in most records, active means well fitted inhibition curve with a large enough effect; inconclusive means small, poorly fitted or top-dose-only effect, or effect the other way; inactive means flat fitted curve, though single readings scatter. Potency means the concentration at half of the fitted maximal effect.", "data": [{"target": "Pyruvate kinase (Leishmania mexicana) (UniProt Q27686)", "sequence (Q27686 whole entry, looked up)": "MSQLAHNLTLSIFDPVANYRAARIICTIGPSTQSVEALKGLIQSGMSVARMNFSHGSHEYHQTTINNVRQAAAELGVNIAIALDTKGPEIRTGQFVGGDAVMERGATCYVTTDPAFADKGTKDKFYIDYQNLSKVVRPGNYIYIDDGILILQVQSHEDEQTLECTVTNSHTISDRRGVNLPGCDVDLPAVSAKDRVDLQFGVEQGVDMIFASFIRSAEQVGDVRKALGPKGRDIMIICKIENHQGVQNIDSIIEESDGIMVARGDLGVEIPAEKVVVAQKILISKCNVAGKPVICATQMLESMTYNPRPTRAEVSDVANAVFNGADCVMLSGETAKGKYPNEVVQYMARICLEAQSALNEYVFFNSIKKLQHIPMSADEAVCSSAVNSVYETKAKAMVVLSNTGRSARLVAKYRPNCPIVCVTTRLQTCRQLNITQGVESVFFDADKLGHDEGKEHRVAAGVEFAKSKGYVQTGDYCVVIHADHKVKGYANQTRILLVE", "assay": "Confirmation Assay for Inhibitors of Leishmania Mexicana Pyruvate Kinase (LmPK): for Probe SAR;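 on activity change, negative = inhibition: plate controls were uninhibited enzyme for no effect and no enzyme wells for full effect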", "details": "purified LmPK, ATP generation, Kinase-Glo luminescence; series mostly up to 57.5 µM; activity change, negative = inhibition: at the top concentration", "source_text": "NIH Chemical Genomics Center [NCGC] Malcolm Walkinshaw, Hugh Morgan, Linda Gilmore University of Edinburgh, UK MLPCN Grant: 1 R03 MH085697-01 NCGC Assay Overview: Pyruvate kinase (L. Mexicana) (LmPK) enzyme was supplied as a highly purified (>95% pure) sulphate-free preparation from University of Edinburgh, UK and assayed for its ability to generate ATP from ADP using phosphoenolpyruvate (PEP) as a substrate. ATP generation was detected in a coupled reaction by luciferase-mediated luminescence, an ATP-dependent process. Pyruvate kinase substrates, PEP and ADP, were present in the assay at Km and approximately 10-fold below Km respectively. The enzyme was assayed at an intermediate level of activity to screen for both inhibitors and activators.\nNCGC Assay Protocol Summary: Three uL of enzyme mix (kept on ice) in assay buffer (50 mM Imidazole pH7.2, 50 mM KCl, 7 mM MgCl2, 0.01% Tween 20, 0.05% BSA) containing PEP (0.5 mM final concentration) and LmPK (0.1 nM final concentration) was dispensed into white solid bottom 1,536 well microtiter plates. 23 nL of compound were delivered by a pin tool and 1 uL of ADP mix in assay buffer (r.t; 0.1 mM final ADP concentration) was added. Plates were incubated at room temperature for 1 hour. Two uL of detection mix (Kinase-Glo, Promega; at 4 degree Celsius protected from light) was added and luminescence read by a ViewLux (Perkin Elmer) at 1 second exposure/plate. Data were normalized to the uninhibited and AC100 inhibition (no enzyme). To monitor activation, the first column contained a five-fold concentration of LmPK (0.5 nM).", "values": [{"molecule": "O=C1NS(=O)(=O)c2ccccc21", "Potency": "inactive"}, {"molecule": "Cc1cc(C)c2c(=O)cc(C3C(=O)c4ccccc4C3=O)[nH]c2c1", "activity change, negative = inhibition": "-17.6% (inactive)"}, {"molecule": "Cc1scc2c1C(=O)NS2(=O)=O", "activity change, negative = inhibition": "1.67% (inactive)"}, {"molecule": "Cc1ccc(-c2nc3ccccn3c2Nc2ccccc2C)o1", "activity change, negative = inhibition": "6.67% (inactive)"}, {"molecule": "O=S1(=O)N=C(Oc2ccc(-c3ccccc3)cc2)c2ccccc21", "Potency": "4.11 µM (active)"}, {"molecule": "COC(=O)c1ccccc1S(=O)(=O)Nc1ccc(OC)cc1", "activity change, negative = inhibition": "4.6% (inactive)"}, {"molecule": "COc1ccc(NS(=O)(=O)c2ccccc2C(=O)O)cc1", "activity change, negative = inhibition": "8.54% (inactive)"}, {"molecule": "Cc1ccc(NS(=O)(=O)c2cc3c(cc2-c2ccccc2)NC(=O)CO3)cc1C", "activity change, negative = inhibition": "1.9% (inactive)"}, {"molecule": "Cc1ccn2c(NC3CCCCC3)c(-c3ccc(C)o3)nc2c1", "activity change, negative = inhibition": "0% (inactive)"}, {"molecule": "O=C1c2ccccc2C(=O)N1C1CCCCC1", "activity change, negative = inhibition": "5.07% (inactive)"}, {"molecule": "O=C1c2ccccc2C(=O)N1c1ncccc1O", "activity change, negative = inhibition": "5.08% (inactive)"}, {"molecule": "CC(=O)N1CCc2cc(S(=O)(=O)Nc3ccc(C)c(C)c3)ccc21", "activity change, negative = inhibition": "-1.54% (inactive)"}, {"molecule": "CC(=O)Nc1cccc(OC2=NS(=O)(=O)c3ccccc32)c1", "Potency": "2.06 µM (active)"}, {"molecule": "Cc1cccc(NS(=O)(=O)c2ccc3c(c2)CCC(=O)N3)c1", "activity change, negative = inhibition": "-10.1% (inactive)"}, {"molecule": "COc1cccc(Cn2ncc3c4sc(S(C)=O)cc4n(C)c3c2=O)c1", "note": "(stereo not given)", "Potency": "inactive"}, {"molecule": "Cc1ccccc1N(C)C1=N[S+](=O)([O-])c2ccccc21", "activity change, negative = inhibition": "2.85% (inactive)"}, {"molecule": "Cc1ccccc1NS(=O)(=O)c1ccc2c(c1)CCC(=O)N2", "activity change, negative = inhibition": "10.1% (inactive)"}, {"molecule": "O=C1c2ccccc2C(=O)N1c1nccs1", "activity change, negative = inhibition": "-17.1% (inactive)"}, {"molecule": "COc1ccc(-c2nc3ccccn3c2Nc2ccccc2C)cc1", "activity change, negative = inhibition": "7.87% (inactive)"}, {"molecule": "Cc1ccc(Nc2c(-c3ccsc3)nc3c(C)cccn23)cc1", "activity change, negative = inhibition": "-12% (inactive)"}, {"molecule": "Cc1ccc(C)c(O)c1", "activity change, negative = inhibition": "-3.02% (inactive)"}, {"molecule": "Cc1ccc(Nc2c(-c3ccsc3)nc3cccc(C)n23)cc1", "activity change, negative = inhibition": "10.1% (inactive)"}, {"molecule": "O=C1NS(=O)(=O)c2cscc21", "activity change, negative = inhibition": "2.97% (inactive)"}, {"molecule": "CC(C)c1ccccc1SC1=NS(=O)(=O)c2ccccc21", "Potency": "1.83 µM (active)"}, {"molecule": "Cc1ccc(C)c(SC2=N[S+](=O)([O-])c3cc(C(=O)Nc4ccc5ncccc5c4)ccc32)c1", "activity change, negative = inhibition": "-10.8% (inactive)"}, {"molecule": "CC(=O)Nc1ccccc1OC1=N[S+](=O)([O-])c2ccccc21", "activity change, negative = inhibition": "-3% (inactive)"}, {"molecule": "Cc1ccc(NS(=O)(=O)c2cc3c(cc2Cl)NC(=O)CO3)cc1C", "activity change, negative = inhibition": "10.2% (inactive)"}, {"molecule": "Cc1ccc(C)c(SC2=NS(=O)(=O)c3ccccc32)c1", "Potency": "4.11 µM (active)"}, {"molecule": "O=C1c2ccccc2C(=O)C1c1nccc2ccccc12", "Potency": "18.3 µM (active)"}, {"molecule": "O=S1(=O)N=C(Oc2ccccc2)c2ccccc21", "Potency": "8.01 µM (active)"}, {"molecule": "O=C1c2ccccc2C(=O)N1c1ccccn1", "activity change, negative = inhibition": "23.6% (inactive)"}, {"molecule": "Cc1ccc(NS(=O)(=O)c2ccc3c(c2)oc(=O)n3C)cc1C", "activity change, negative = inhibition": "8.92% (inactive)"}, {"molecule": "Cc1ccc(NS(=O)(=O)c2cc3c(cc2-c2ccsc2)NC(=O)CO3)cc1C", "activity change, negative = inhibition": "1.92% (inactive)"}, {"molecule": "Cc1ccc(NS(=O)(=O)c2ccc(Cl)cc2)cc1C", "activity change, negative = inhibition": "7.67% (inactive)"}, {"molecule": "COc1cccc(NS(=O)(=O)c2ccc3c(c2)CCC(=O)N3)c1", "activity change, negative = inhibition": "-2.76% (inactive)"}, {"molecule": "O=C1CCc2cc(S(=O)(=O)Nc3cccc(-c4ccccc4)c3)ccc2N1", "activity change, negative = inhibition": "15% (inactive)"}, {"molecule": "N#Cc1cccc(OC2=NS(=O)(=O)c3ccccc32)c1", "Potency": "4.61 µM (active)"}, {"molecule": "Cc1ccc(NS(=O)(=O)c2cccc(F)c2)cc1C", "activity change, negative = inhibition": "-2.19% (inactive)"}, {"molecule": "O=C1NS(=O)(=O)c2cc(Cl)ccc21", "activity change, negative = inhibition": "-0.814% (inactive)"}, {"molecule": "CN(C)c1cccc(S(=O)(=O)N2CCN(S(=O)(=O)c3ccc4c(c3)OCCO4)CC2)c1", "activity change, negative = inhibition": "-6.38% (inactive)"}]}]}
